# Screening data deposited in PubChem BioAssay by National Center for Advancing Translational Sciences (NCATS).
# Rango-impB inh – Rango-importin beta binding inhibition | Q14974 | Rango CFP/YFP FRET sensor + importin beta, 45 min | Potency, µM (titrated, usually from 92.2 µM), without a hit: at the highest dose inhibition of complex formation | actives 0.031% (n = 340,000); calls by dose curve;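 note: 0% = DMSO wells and 100% = buffer wells lacking importin beta; nearly all actives have a fitted effect of over 15% in size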
#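 Inhibition scored from the CFP 486 nm/YFP 530 nm FRET ratio 45 min after adding 0.125 microM importin beta to 50 nM Rango biosensor preincubated 5 min with compound (room temperature, PBS with DTT, Tween-20, BSA). No-importin wells as positive control.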
# EPAC2 agonist – activates human EPAC2 exchange factor | Q8WZA2 | EPAC2 activation, biochemical qHTS; response scale: 100% = 6.5 mM cAMP response | Potency, µM (titrated, usually from 154 µM), inactives show at the highest dose activation, usual class: activators | actives 0.079% (n = 360,000) | AID 720711; note: nearly all actives have a fitted effect of over 50% in size
#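 Guanine nucleotide exchange by EPAC2 is measured as reduced fluorescence of BODIPY-GDP once it is released from 250 nM Rap1B. Plates are read kinetically for 30 min at room temperature; results are scaled to 6.5 mM cAMP.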
# EPAC1 antag – EPAC1 (human) antagonism. actives 0.14% (n = 360,000). O95398. Potency, µM (series often up to 115 µM), inactives show top-dose activity change, negative = inhibition, actives largely listed as inhibitors. EPAC1 GEF assay, Rap1b-BODIPY-GDP exchange fluorescence. AID 720709;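 note: plate controls were vehicle for no effect and positive control for full effect; nearly all actives have a fitted effect of over 50% in size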
# EPAC2 antagonist – blocks human EPAC2 exchange factor; Q8WZA2; EPAC2 GEF exchange of Rap1B-BODIPY-GDP, fluorescence; Potency, µM (top dose mostly 114 µM), for the others: at the highest dose activity, negative = inhibition, actives largely listed as inhibitors; actives 0.18% (n = 360,000); AID 720708; note: % is set by controls: 0 for no effect and ±100 for the full control effect; nearly all actives have a fitted effect of over 45% in size
# Rango dissoc inh – inhibition of RanGTP-driven Rango-importin beta dissociation; Biochemical FRET Rango-importin beta, RanGTP-induced dissociation; Potency, µM (highest dose often 46.1 µM), for inactives: at the highest dose activity change, negative = inhibition; actives 0.071% (n = 340,000); calls by dose curve; note: % of control where 0% means no effect; nearly all actives have a fitted effect of over 45% in size
#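 Rango FRET biosensor (snurportin-1 IBB flanked by N-terminal EYFP and C-terminal CFP10) at 0.1 uM, with 0.25 uM importin beta in PBS, 1mM DTT, 0.02% Tween-20, 0.1% BSA. 0.6 uM Ran, 2mM GTP and 0.2 uM RCC1 were then added for 45 min at room temperature. Inhibition read as loss of FRET rise.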
# EPAC1 agonist – activates human EPAC1 exchange factor | O95398 | EPAC1 agonist qHTS, biochemical assay; response scale: 100% = response to 6.5 mM cAMP | Potency, µM (top dose mostly 154 µM), without a hit: at the highest dose activation, hits mostly activators | actives 0.073% (n = 360,000) | AID 720707; note: nearly all actives have a fitted effect of over 60% in size
#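 EPAC1 100 nM, Rap1B–BODIPY-GDP 250 nM, unlabeled GDP 50 uM; compound titration; 5 min RT; kinetic read ex480/em540 at 5-min intervals ×30 min; data normalized to 6.5 mM cAMP agonist control.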
# * = called active by the depositor; ? = inconclusive; . = no result shown; [ ] = another dose, or the depositor's remark. The list is not random: actives were taken first. Their share in the collection is about 0.43%. Unless noted, calls come from the whole dose curve; as a rule, active = well fitted curve in the direction sought with a large enough effect; inconclusive = small, poorly fitted or top-dose-only effect, or another doubt; inactive = no such curve, though single readings can be large; an effect the other way counts as inactive or inconclusive. Potency is the fitted concentration of half-maximal effect.
SMILES,Rango-impB inh,EPAC2 agonist,EPAC1 antag,EPAC2 antagonist,Rango dissoc inh,EPAC1 agonist
CCOC(=O)c1c2c(n(-c3ccc(OC)cc3)c1C)C(=O)C(=O)c1ccccc1-2,?,22%,56µM*,?,9%,8%
CCOc1cc(/C=C2\SC(=O)N(CC(=O)Nc3ccccc3F)C2=O)cc([N+](=O)[O-])c1O,-1%,-18%,?,?,3%,-17%
CC(OC(=O)/C(C#N)=C/c1ccc(N(C)C)cc1)C(=O)N(C)c1ccccc1 (stereo not given),?,63µM*,17%,56%,?,56µM*
CC(=O)Nc1ccc(NC(=O)C(C)OC(=O)/C(C#N)=C/c2ccc(N(C)C)cc2)cc1 (stereo not given),?,10%,-17%,14%,?,1%
COc1ccc(O)c(/C=C2/SC(=S)N(Cc3ccccc3)C2=O)c1,?,12%,-8%,8%,?,4%
O=C(O)c1ccccc1C1=Nc2ccc(O)cc2Oc2cc(O)ccc21,?,?,66%,88%,?,100µM*
CC(=O)N1CCN(c2ccc(NCc3ccc(-c4cccc(Cl)c4)o3)cc2)CC1,?,4%,-5%,8%,12µM*,5%
COc1ccc(NC(=O)[C@H](C)NC(=O)C2CCN(S(=O)(=O)c3ccc(C)cc3)CC2)cc1,-1%,-9%,-4%,15%,-1%,-18%
CCN(CC)c1ccc(/C=C/C(=O)c2ccc(Br)cc2)cc1,?,100µM*,313%,364%,?,100µM*
COc1ccc(C(c2c(C)[nH]n(C(N)=S)c2=O)C(C#N)C#N)cc1 (stereo not given),-1%,1%,7%,10%,-2%,-9%
COc1ccc(C2=CC(c3ccc(OC)c(OC)c3)NC(=S)N2)cc1 (stereo not given),?,-3%,5%,-1%,?,-4%
CC(Oc1ccc(-c2nnco2)cc1)C(=O)N1CCOCC1 (stereo not given),-2%,-2%,-20%,1%,-15%,32µM*
O=C1NC(=S)S/C1=C\c1coc2ccc(O)cc2c1=O,-4%,-5%,56µM*,35µM*,?,2%
Cc1cccc(C(=O)Oc2c(Br)cc(Br)cc2/C=N/NC(=O)c2ccncc2)c1,-1%,-1%,6%,0%,-10%,-6%
CCCN(CC(=O)Nc1ccccc1OC)C(=O)c1cc(S(=O)(=O)NCc2ccccc2)ccc1C,5%,19%,-15%,9%,-8%,-1%
Cc1cc2cc(CNS(=O)(=O)c3ccc4ccccc4c3)ccc2n1C,-3%,13%,-8%,0%,-16%,-3%
Cc1ccc(-c2ccc(CN3C(CC(C)C)C(=O)N(Cc4cn(CCC5OCCCO5)nn4)CCS3(=O)=O)cc2)cc1 (stereo not given),.,-1%,-7%,?,.,-13%
